Screening data (PubChem BioAssay)
TEAD-YAP inh – TEAD-YAP interaction inhibition. HEK-TIYL cells, TEAD-Gal4/YAP UAS-luciferase luminescence. inhibition, % at 9.12 µM. hit rate 1.4% among 640,000; in the data active = inhibition above about 32%;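 also: 0% = median of test compound wells and 100% = reference inhibitor wells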
GPR151 ag – activates the human receptor GPR151 | Q8TDV0 | PathHunter beta-arrestin GPR151 cells, luminescence | activation, % at 11.2 µM | hit rate 1% among 650,000; in the data active = activation above about 4.9%;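 also: 0% = median of compound wells and 100% = cells with positive control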
Target sequence (Q8TDV0 whole entry, looked up): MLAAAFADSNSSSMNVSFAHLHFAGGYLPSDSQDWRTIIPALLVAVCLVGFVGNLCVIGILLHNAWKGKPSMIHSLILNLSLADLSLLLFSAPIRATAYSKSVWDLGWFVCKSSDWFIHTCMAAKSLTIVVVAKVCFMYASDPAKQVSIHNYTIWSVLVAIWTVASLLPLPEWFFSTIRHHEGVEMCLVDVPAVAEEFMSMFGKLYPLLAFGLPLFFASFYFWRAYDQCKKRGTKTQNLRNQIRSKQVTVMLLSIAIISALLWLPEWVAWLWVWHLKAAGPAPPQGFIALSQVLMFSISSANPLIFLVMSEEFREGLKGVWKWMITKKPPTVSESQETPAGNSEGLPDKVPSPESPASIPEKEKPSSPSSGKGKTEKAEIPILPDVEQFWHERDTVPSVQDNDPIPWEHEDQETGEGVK
FBW7 act – activators of human E3 ligase FBW7; Q969H0; AlphaScreen FBW7–phospho-cyclin E peptide binding, activator screen; normalized activity (activation), % at 26.1 µM; hit rate 0.13% among 650,000; in the data active = normalized activity above about 1.9%;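 also: purified mutant Fbw7 with reduced substrate affinity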
MITF inh – inhibitors of human MITF | O75030 | AlphaScreen MITF homodimerization, bead proximity signal | inhibition, % at 2.6 µM | hit rate 0.91% among 650,000; in the data active = inhibition above about 50%;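 also: 0% = vehicle wells with protein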
GPR151 conf act – confirmation of human GPR151 activators. shares compounds with GPR151 ag. GPR151 PathHunter beta-arrestin cells, luminescence, 90 min; % of EA-reagent control over plate median. activation, % at 11.2 µM. 6,700 tested, under 10 active;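 active = mean percent activation across replicates above the confirmation screen cutoff of 4.91%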
GPR119 counter – counter-screen for GPR151 activators: effect on human GPR119; shares compounds with GPR151 ag; GPR119 PathHunter beta-arrestin cells, luminescence, 90 min; 0 = compound-well median, 100 = enzyme-acceptor control; activation, % at 11.2 µM; hit rate 0.3% among 6,700; AID 1508611;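 active = mean percent activation in the counterscreen above 29.09%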;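 also: counterscreen on off-target GPR119 to flag nonselective hits from the GPR151 activator screen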
* hit, by the source's call; . = not tested or not shown; ! = not confirmed by another sample. Most compounds without a hit are left out; they make up all but 3.4% or so of the library.

SMILES	TEAD-YAP inh	GPR151 ag	FBW7 act	MITF inh	GPR151 conf act	GPR119 counter
CCc1nc2ccc(-c3ccc4nc(CC)oc(=O)c4c3)cc2c(=O)o1	-1	8.8*	0	14	0	6
CCC1CCCCN1C(=O)CSc1cn(Cc2cccc(F)c2)c2ccccc12 (centres undefined)	-5	0	0	1	.	.
COc1ccc(OC)c(NC(=O)CC(Cc2ccc(Cl)cc2)C(=O)O)c1 (centres undefined)	6	5.2*	0	8	0	-7
O=c1/c(=C/c2ccc([N+](=O)[O-])cc2)sc2nc(-c3cccs3)nn12	-5	0	1	17	.	.
C=CCc1cc2c(C)cc(=O)oc2c(I)c1O	-15	7.1*	0	14	1	6
N#CCn1cnc2c(nnn2-c2cccc(F)c2)c1=O	10	6.1*	0	-3	0	-7
O=C(CC1C(=O)NCCN1Cc1ccc2ccccc2c1)NC1CCCCCC1 (centres undefined)	-2	9.5*	0	-2	-2	-19
COc1cc(NC(=O)C2CCCCC2)c2ncccc2c1	5	5.3*	0	5	0	6
COc1ccc(NC(=O)c2cc(-c3ccc(Cl)cc3)nc3ccccc23)c(OC)c1	0	0	0	1	.	.
COC(=O)c1nnn(-c2nonc2N)c1C(=O)OC	0	6.0*	-1	2	-1	-8
CCCSc1nnc2c(n1)OC(c1ccc(SC)cc1)Nc1ccccc1-2 (centres undefined)	-60	5.6*	0	3	0	5
COc1cccc(NC2=NCC(=O)N2Cc2ccc(F)cc2)c1	-16	6.0*	0	-5	1	9
CC(C)(C)C(=O)CSc1nnc(NC2CCCCC2)s1	-32	-2	0	15	.	.
COCCCn1c(=O)[nH]c2ncc(-c3ccc(F)cc3)nc21	12	0	0	10	.	.
CCOc1ccc(NC2SC(=O)N(C)C2=O)cc1 (centres undefined)	-19	-1	0	7	.	.
O=C(Cc1cccs1)N/N=C\c1ccc(O)c(O)c1	-14	5.3*	0	-7	0	1
CN1/C(=C2/SC(=Nc3ccc(C4CCCCC4)cc3)N(c3ccccc3)C2=O)Sc2ccccc21	5	0	0	-1	.	.
COc1ccc(C2C3=C(CCCC3=O)OC3=C2C(=O)CCC3)cc1C(=O)O	4	-1	1	16	.	.
COc1cc(/C=C2\SC(NC(C)=O)=NC2=O)cc(Br)c1OC(C)=O	4	7.4*	0	11	1	-7
COC(=O)C1(C(F)(F)F)N=C2C=CC(C)=CN2C(c2ccc(F)cc2)=N1 (centres undefined)	4	-1	0	8	.	.
O=S(=O)(c1ccc(Br)cc1)N1CCN(c2ccc3cnccc3c2)CC1	7	1	0	10	.	.
CC(C)(C)c1ccc(OCC(O)CS(=O)Cc2ccccc2)cc1 (centres undefined)	0	5.4*	0	1	0	6
Cc1ccc(C)n1-c1nnc(N2CCC(C(=O)O)CC2)s1	2	0	1	11	.	.
CCOc1ccc(C)cc1S(=O)(=O)n1c(C)nc2ccccc21	0	7.2*	0	-3	0	3
CCOC(=O)/C(C(N)=O)=C(\OC)C(=O)CC(=O)c1ccc(C)cc1	6	5.5*	0	5	1	7
SMILES	TEAD-YAP inh	GPR151 ag	FBW7 act	MITF inh	GPR151 conf act	GPR119 counter
COc1cc(Br)c(C2C(C#N)=C(N)Oc3cc4c(cc32)OCO4)cc1OC (centres undefined)	-3	9.1*	0	4	0	3
Cc1ccc(OCc2ccc(C(=O)NNC(=S)NCC3CCCO3)o2)c([N+](=O)[O-])c1 (centres undefined)	3	5.8*	0	20	1	-1
Cc1cc(C)n(-c2ccc(NC(=O)C3CCN(Cc4cnc(C)s4)CC3)cc2)n1	3	5.8*!	0	-7	0	-14
Cc1cc(NC(=O)COc2cc(F)ccc2[N+](=O)[O-])n(-c2ccccc2)n1	-1	15*	0	-8	-1	-10
CC1=C(C(=O)OCC(C)C)C(c2ccc3c(c2)OCO3)NC(=O)N1 (centres undefined)	-2	5.9*	0	11	0	5
COCCNC(=O)c1cc2c(n(-c3ccc(C)cc3)c1=O)CC(C)(C)CC2=O	-9	-1	0	-2	.	.
O=C(Oc1ccccc1[N+](=O)[O-])c1ccccc1Cl	-3	10*	0	10	0	-5
Cc1ccc(C(c2ccc(Br)cc2)c2ccc(C)o2)o1	1	3	0	8	.	.
C/C(=N/NC(=O)c1n[nH]c2c1CCCC2)c1cccc(O)c1	23	0	0	-3	.	.
CCc1ccc(OCC(=O)Nc2ccc(OC)c(OC)c2)cc1	22	1	1	19	.	.
CNCCOc1ccccc1-c1ccccc1	0	0	0	24	.	.
CCc1ccccc1N(CC(=O)NC1CC2CCC1C2)S(C)(=O)=O (centres undefined)	0	5.6*	0	8	0	-2
CNS(=O)(=O)c1ccccc1Nc1cc(Nc2ccccc2S(=O)(=O)NC)c(C(F)(F)F)cn1	1	2	0	21	.	.
O=C(COc1ccccc1)Nc1nnc(-c2ccccc2)o1	-5	6.0*	0	13	-1	-3
CCOC(=O)C1=C(C)Nc2nc(SC)nn2C1c1ccc(OC)cc1 (centres undefined)	3	2	0	8	.	.
NC(=O)C1(N2CCCCC2)CCN(C(=S)Nc2ccc(F)cc2)CC1	13	-1	0	2	.	.
CCN(CC)C(=O)N1CCN(S(=O)(=O)c2cccc([N+](=O)[O-])c2)CC1	1	1	0	2	.	.
Cc1cc(NC(=O)COC(=O)CC2CCCCC2)no1	-3	5.0*	0	16	1	5
C#Cc1cccc(N2C(=O)c3cc4ccccc4c(-c4ccccc4)c3C2=O)c1	7	5.4*	0	7	1	-5
CC1CCc2nc(NC(=O)COc3ccc(Cl)cc3)sc2C1 (centres undefined)	2	2	0	9	.	.
Cc1c(-c2ccccc2)c(=O)oc2cc(OCC#N)ccc12	11	6.5*	0	-3	0	8
O=C(OCc1ccccc1)/C(=C/c1cccc([N+](=O)[O-])c1)NC(=O)c1ccco1	-5	0	0	4	.	.
COc1cccc2cc(-c3cc4cccc(OC)c4oc3=O)c(=O)oc12	11	1	0	4	.	.
CCCc1cc(C(N)=O)c(NC(=O)C2CCCO2)s1 (centres undefined)	-1	10*	0	21	1	14
O=C(Nc1cccc(Cl)c1)c1ccc(F)c(S(=O)(=O)NCCc2ccccc2)c1	7	-2	0	13	.	.
COc1cccc(CC2(C3CCN(Cc4ccccc4F)CC3)NC(=O)N(C)C2=O)c1 (centres undefined)	8	5.0*	0	1	1	4
